Shown are actives, neighbours in structure and some others; about 7.9% of the full set was active somewhere.
KB-3-1 cytotox – KB-3-1 parental cell cytotoxicity | KB-3-1 viability, CellTiter-Glo ATP luminescence, 72 h | Potency, µM (highest dose often 46.1 µM), hits mostly cytotoxic | hit rate 1.4% among 400,000; also: % is scaled to controls: 0 for no effect and ±100 for the full control effect; nearly all actives have a fitted effect of over 60% in size
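Cytotoxicity measured as CellTiter-Glo luminescence after 72 h at 37 C. Compound titrations were pinned onto drug-naive KB-3-1 parental adenocarcinoma cells grown in DMEM with 10% FBS, and normalized data fitted to concentration-response curves.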
HT1080 IDH1KD tx – toxicity to HT-1080 IDH1 knockdown cells (counter line) | HT-1080 IDH1 knockdown viability, ATP luminescence, 48 h | Potency, µM (series often up to 46.1 µM), for inactives: top-dose activity, negative = toxicity, actives largely listed as cytotoxic | hit rate 2% among 360,000;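 also: 0% = DMSO wells and -100% = cell-free medium wells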
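IDH1KD HT-1080 cells, 750/well, RPMI + 5% FBS; compound pinned after 2 h settling; 48 h, 37 °C; CellTiter-Glo luminescence; % activity normalised to DMSO and no-cell wells; curves fitted, classed by r2 and efficacy.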
MCF10A rereplic – DNA re-replication induction in MCF 10a cells | MCF 10A DNA re-replication, Hoechst nuclear intensity, 48 h | Potency, µM (series often up to 46.1 µM), without a hit: top-dose activity, positive = re-replication, most hits filed as activators | hit rate 2.9% among 350,000 | AID 624296; also: % of control where 0% means no effect; nearly all actives have a fitted effect of over 50% in size
KB-V1 cytotox – KB-V1 MDR subline cytotoxicity. hit rate 3.4% among 400,000. Potency, µM (doses to about 46.1 µM), usual class: cytotoxic. KB-V1 MDR cells viability, CellTiter-Glo, 72 h; also: % is scaled to controls: 0 for no effect and ±100 for the full control effect; nearly all actives have a fitted effect of over 60% in size
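qHTS viability screen in drug-selected KB-V1 MDR cells: 72 h compound treatment at 37 degrees C, ATP luminescence end point.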
SW480 rerep – induces DNA re-replication in SW480 colon adenocarcinoma cells. SW480 DNA re-replication, Hoechst DNA content imaging, 48 h. Potency, µM (series often up to 46.1 µM), for inactives: at the highest dose re-replication activation, most hits filed as activators. hit rate 1.8% among 340,000. AID 624297; also: % of control where 0% means no effect; nearly all actives have a fitted effect of over 55% in size
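SW480 cells exposed to compounds for 48 hr at 37 C, 5% CO2, then Hoechst-stained 40 min. Nuclear DNA content imaged by fluorescence scanning (405 nm excitation, 500-530 nm emission); re-replication scored as increased high-intensity nuclei.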
HT1080-NT tox – kills 2HG-producing HT-1080-NT fibrosarcoma cells; HT-1080-NT fibrosarcoma viability, CellTiter-Glo ATP luminescence, 48 h; Potency, µM (titrated, usually from 46.1 µM), inactives show at the highest dose activity, negative = less viability, usual class: cytotoxic; hit rate 1.6% among 360,000; AID 686970;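 also: NT is the 2HG producing partner of a matched IDH1 knockdown line; 0% = DMSO-treated cells and -100% = media-only wells without cells; nearly all actives have a fitted effect of over 55% in size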
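Luminescent CellTiter-Glo readout after 48 hours of compound exposure at 37 degrees C defined viability of HT-1080-NT cells. Activity was normalized to DMSO wells and cell-free media wells; concentration-response curves were fitted and assigned curve classes.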
Starred values were filed as active, the others as inactive; i = inactive; u = inconclusive; x = not tested or not shown; [ ] = remark or other dose. Calls follow the shape of the dose curve; as a rule, active = well fitted curve in the direction sought with a large enough effect; inconclusive = small, poorly fitted or top-dose-only effect, or another doubt; inactive = no such curve, though single readings can be large; an effect the other way counts as inactive or inconclusive. Potency is read from the fitted curve at half-maximal effect.

SMILES	KB-3-1 cytotox	HT1080 IDH1KD tx	MCF10A rereplic	KB-V1 cytotox	SW480 rerep	HT1080-NT tox
Cc1nnc(-c2ccccc2)c(=O)n1/N=C/c1c(O)ccc2ccccc12	u	u	15.8%	2.91µM*	6.51µM*	u
Cc1ccc(S(=O)(=O)CC(=O)N(CCCN2CCOCC2)c2nc3c(F)cccc3s2)cc1	i	4.3%	-8.0%	i	-4.0%	18.5%
CC(C)Cn1c(O)c(/C=C2\C=NN=C2c2ccccc2)sc1=S	i	2.7%	23.1µM*	u	u	-17.2%
COc1ccc(N(CC(=O)NCCc2cccc(C)c2)S(=O)(=O)c2c(C)nn(C)c2C)cc1	i	x	x	i	x	x
COc1ccc(Cl)cc1NS(=O)(=O)c1ccc(OC)c(OC)c1	i	-2.2%	0.8%	16.4µM*	-5.9%	8.6%
O=C(Nc1ccc2c(c1)OCO2)c1cc(C2CCCCN2S(=O)(=O)c2ccccc2)on1 (centres undefined)	i	-1.1%	x	i	x	-13.3%
Nc1c(C(=O)Nc2ccccc2F)sc2nc(-c3cccnc3)ccc12	i	13µM*	16.5%	i	u	u
O=C(O)CN(CCOCCOCCN(CC(=O)O)CC(=O)O)CC(=O)O	x	x	-3.9%	x	-1.7%	x
CCOC(=O)N1CCN(C(=O)COc2cccc3c2CCN(Cc2ccc(F)cc2)C3=O)CC1	u	-14.4%	1.1%	u	-2.8%	-6.7%
Cc1nc2ccccn2c1-c1ccnc(SCc2ccc(Cl)cc2)n1	i	u	3.2%	u	-51.0%	-26.2%
CC(=O)Cc1nsc(NC(=O)c2ccc(Br)o2)n1	i	-0.4%[9.24 µM]	u	i	-5.0%	-3.2%
O=C(NCC(=O)N1CCN(S(=O)(=O)c2ccccc2)CC1)c1ccc2ccccc2c1	i	-1.2%	7.0%	11.6µM*	-3.0%	-4.6%
COc1ccc(Br)cc1CNC(=O)CCN1C(=O)COc2ccccc21	i	0.0%	3.3%	u	-4.1%	8.4%
Cc1ccccc1OCC(=O)N(Cc1nnc(-c2ccc(Cl)cc2)o1)C(C)C	i	-15.6%	1.9%	i	-5.4%	-5.9%
COc1ccc(/C=C2\SC(=O)N(CC(=O)NNC(=O)c3ccccc3O)C2=O)cc1OC	i	u	12.8%	i	-7.1%	-29.6%
CSc1nnc(C)c(/C=C/Nc2ccc(F)cc2F)n1	i	16.4µM*	18.4µM*	u	19.9%	u
O=c1oc2ccccc2c(Nc2cccc(O)c2)c1[N+](=O)[O-]	i	-11.8%	18.4µM*	i	-3.9%	-22.5%
Cc1c(C(N)=O)sc2ncn(CC(=O)OC(C)C)c(=O)c12	i	-0.2%	-1.4%	i	-7.5%	3.4%
O=C1C=CC(=O)N1c1ccc2c(c1)C(NC(=O)C(F)(F)F)c1ccccc1-2 (centres undefined)	x	u	u	x	8.2µM*	-0.1%
COc1ccc(O)c(/C=N/NC(=O)CCC(=O)Nc2ccc(C)cc2)c1	i	-10.9%	7.0%	i	u	-6.2%
O=C(c1ccc(Cl)c(S(=O)(=O)N2CCCC2)c1)N1CCCCC1	x	1.3%	-17.7%	x	-2.5%	5.9%
CCCc1cc(NCCCCO)n2c(nc3ccccc32)c1C#N	i	-13.0%	17.4%	23.1µM*	19.5%	-11.0%
CCc1ccc(C2c3[nH]c4ccccc4c3CCN2C(=O)CN2CCN(CC)CC2)cc1 (centres undefined)	u	u	u	i	u	23.1µM*
COc1ccc(-c2cc(C(F)F)nc(-n3nc(C)cc3C)n2)cc1	i	-9.8%	14.7%	23.1µM*	-5.8%	-0.4%
C=CCOc1ccc(CNn2cn[nH]c2=S)cc1OCC	i	u	-4.5%	i	2.9%	u
SMILES	KB-3-1 cytotox	HT1080 IDH1KD tx	MCF10A rereplic	KB-V1 cytotox	SW480 rerep	HT1080-NT tox
CC(=O)/C(C#N)=C1\NC(=O)C(Cc2ccccc2Cl)S1 (centres undefined)	3.26µM*	3.66µM*	u	u	-4.0%[9.22 µM]	-23.0%
COC(=O)C1=CN(c2ccc3c(c2)OCO3)C(N)=C(C#N)C1c1cccc(F)c1 (centres undefined)	2.31µM*	1.84µM*	x	3.66µM*	x	3.66µM*
Cc1ccc(S(=O)(=O)N2CCCC(c3nc(-c4ccc(C)o4)no3)C2)cc1 (centres undefined)	i	-1.8%	1.5%	i	3.6%	-18.8%
COC(=O)c1c(NC(=O)c2ccc([N+](=O)[O-])o2)sc2c1CCN(C(C)C)C2	6.51µM*	4.61µM*	2.91µM*	14.6µM*	2.31µM*	20.6µM*
COc1cccc(Oc2nc3c(c(=O)n(Cc4ccccc4F)c(=O)n3C)n2C)c1	i	x	x	i	x	x
COC(=O)c1cccnc1-n1c(=O)c2cccnc2n(Cc2cccc([N+](=O)[O-])c2)c1=O	i	7.0%	-1.8%	i	0.1%	-9.9%
COc1ccc(C=CC(=O)c2ccc3cc(OC)c(OC)cc3c2)cc1OC	u	u	x	i	x	-23.6%
CN(C)N=Nc1nc2c(c(=O)n(C)c(=O)n2C)n1CC1CO1 (centres undefined)	u	u	16.4µM*	i	16.4µM*	u
CCN(CC)C(=O)CC(c1ccc(OC)cc1)c1c(OC)cc(OC)c2ccc(=O)oc12 (centres undefined)	i	-5.5%	-10.3%	i	-0.9%	-4.1%
O=C(Nc1ccc(Br)c(C(F)(F)F)c1)c1ccccc1	i	0.4%	u	16.4µM*	-3.8%	-0.3%
COc1cc(CNc2ccc3[nH]c(=O)[nH]c3c2)cc(Cl)c1OCc1ccccc1F	i	x	x	i	x	x
CCC(CC)C1C(C#N)=C(N)Oc2n[nH]c(-c3ccccc3)c21 (centres undefined)	i	-20.0%[9.24 µM]	4.5%	i	10.7%	u
O=C(N/N=C/c1cc(Br)cc(Br)c1O)c1cccc(N2CCCC2=O)c1	u	-21.7%	u	i	8.2µM*	-12.2%
Cc1cc(-c2ccccc2)nc(N/N=C/c2ccc(O)cc2)n1	20.6µM*	u	u	u	-435.6%	u
CC(=O)Nc1ccc(S(=O)(=O)N2CCN(C(C)CCc3ccccc3)CC2)cc1 (centres undefined)	i	1.2%	u	i	0.1%	3.2%
Cc1ccc2[nH]c(C(=O)N/N=C/c3ccccc3C(=O)O)c(-c3ccccc3)c2c1	i	-25.9%	u	i	u	u
CCN(CC)CCCNC(=O)CCc1c(C)nc2c(c1C)c(=O)n(C)c(=O)n2C	i	x	x	i	x	x
Cn1cc(-c2coc3c(C(=O)Nc4ccccc4)cccc23)cn1	i	-9.2%	x	10.3µM*	x	-18.4%
CN=C1S/C(=C\c2ccc(SC)cc2)C(=O)N1C	i	-4.9%	1.7%	i	5.3%	12.5%

Screening results: PubChem, National Center for Advancing Translational Sciences (NCATS)
